IDE exosite FP: exo-site inhibitors of human insulin-degrading enzyme | P14735 | purified IDE, FL-6b probe fluorescence polarization; stronger effect = lower value | z-score at 20 µM | 17,000 compounds, 6.3% hits;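 active = z-score of -3 or lower, meaning strong loss of probe binding signal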;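 also: His-tagged human IDE residues 42-1019 made in E. coli with 30 nM FL-6b probe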
Active calls of the source: *; ! = a repeat was not active. The sample as a whole holds a higher share of hits than the screen did.

SMILES	IDE exosite FP
CCN(C[C@@H]1[C@@H](c2ccccc2)[C@@H](CO)N1CC1CC1)C(=O)c1ccccc1F	5.2
N#C[C@@H]1[C@H](c2ccccc2)[C@H](CO)N1S(=O)(=O)Cc1ccccc1	2.77
CC(C)NC(=O)N1CCCCN2[C@H](CO)[C@@H](c3ccc(Br)cc3)[C@@H]2C1	1.68
CN(C)CC#Cc1ccc([C@H]2[C@@H](CO)N3C(=O)CN(C(=O)c4cccnc4)C[C@@H]23)cc1	2.87
COc1cccc(C#Cc2ccc([C@@H]3[C@@H](CO)N4C(=O)CN(C(C)=O)C[C@@H]34)cc2)c1	-7.54*
COCC#Cc1ccc([C@@H]2[C@H](CO)N3C(=O)CN(C(=O)CN4CCOCC4)C[C@@H]23)cc1	0.781
O=C(c1cccnc1)N1CC(=O)N2[C@@H](CO)[C@@H](c3ccc(/C=C/c4ccccc4)cc3)[C@@H]2C1	-8.61*
N#C[C@H]1[C@H](c2ccc(C#CC3CC3)cc2)[C@H](CO)N1C(=O)Cc1ccccn1	3.08
N#C[C@@H]1[C@H](c2ccccc2C2=CCCC2)[C@@H](CO)N1C(=O)c1ccccn1	0.485
CO[C@H]1CN(C)C(=O)c2cc(NC(=O)Nc3ccccc3F)ccc2OC[C@H](C)N(CCC(F)(F)F)C[C@@H]1C	0.177
COc1cccc(C(=O)Nc2ccc3c(c2)C(=O)N(C)[C@H]2CC[C@@H](CC(=O)NCc4ccc(F)cc4)O[C@@H]2CO3)c1	-6.19*
CCC(=O)N1[C@H](CO)[C@@H](c2ccccc2)C12CN(C(=O)CN1CCOCC1)C2	0.552
COc1ccc(C[C@H]2CCn3cc(nn3)COC[C@@H](C)NC2=O)cc1	1.34
C/C=C/c1ccc([C@@H]2[C@H](CO)N(S(C)(=O)=O)[C@H]2CN(CC)C(=O)CC)cc1	6.73
CC=Cc1ccc2n(c1=O)C[C@H]1[C@H](CO)[C@@H](C(=O)N[C@@H](C)c3ccccc3)[C@@H]2N1Cc1cncnc1 (mixture of isomers)	0.505
O=C(C1CCCCC1)N1CC(=O)N2[C@H](CO)[C@H](c3ccc(-c4ccccc4F)cc3)[C@@H]2C1	-1.69
COc1cccc(CN2C[C@@H]3N[C@H](C2)C3c2ccc(-c3ccccc3F)cc2)c1 (stereo not given in full)	-5.06*!
COc1ccccc1-c1ccccc1[C@@H]1[C@H](C#N)N(C(=O)C2CCC2)[C@H]1CO	3.29
COCC#Cc1ccc([C@H]2[C@H]3CN(Cc4cncnc4)CCCCN3[C@H]2CO)cc1	1.33
O=C(C1CCCCC1)N1CC(=O)N2[C@H](CO)[C@@H](c3ccc(C#CCc4ccccc4)cc3)[C@@H]2C1	-2.73
CC[C@H]1C/C=C\C[C@H](c2ccccc2)NC(=O)CCC(=O)N1	0.988
CCC(=O)N1CC2(CCN(C(=O)Nc3ccccc3F)CC2)c2c([nH]c3cc(OC)ccc23)[C@H]1CO	1.19
O=C(c1cccc(F)c1)N1CC(=O)N2[C@H](CO)[C@H](c3ccc(-c4cccnc4)cc3)[C@@H]2C1	3.11
COCC(=O)N1CC(=O)N2[C@H](C1)[C@@H](c1ccc(-c3ccccc3C)cc1)[C@@H]2CO	-13.6*
O=C(c1cnccn1)N1CC(=O)N2[C@H](CO)[C@H](c3ccc(/C=C/c4ccccc4)cc3)[C@@H]2C1	-5.34*
SMILES	IDE exosite FP
COc1ccc(C#Cc2ccc([C@@H]3[C@@H](CO)N4C(=O)CN(C(C)=O)C[C@H]34)cc2)cc1	3.64
CO[C@H]1CN(C)C(=O)c2ccc(NS(C)(=O)=O)cc2OC[C@H](C)N(CC2CC2)C[C@@H]1C	0.495
CC(C)NC[C@H]1[C@H](c2ccc(C3=CCCCC3)cc2)[C@@H](CO)N1C(=O)NC(C)C	5.75
CCCNC(=O)N1CC(=O)N2[C@@H](CO)[C@@H](c3ccc(C#Cc4cccc(OC)c4)cc3)[C@@H]2C1	-1.33
O=S(=O)(c1ccccc1)N1CCCCN2[C@@H](CO)[C@@H](c3ccc(C#Cc4ccccc4)cc3)[C@@H]2C1	-5.85*
CO[C@@H](CN(C)CC1CCOCC1)[C@H](C)CN(C(=O)Nc1ccc(F)cc1)[C@@H](C)CO	1.52
Cc1cccc(-c2ccc([C@H]3[C@@H](CO)N4CCCCN(C(=O)c5cccnc5)C[C@@H]34)cc2)c1	-0.846
COc1cccc(C#Cc2ccc([C@H]3[C@@H](CO)N(C(=O)C4CCOCC4)[C@H]3C#N)cc2)c1	-5.09*
C/C=C/c1ccccc1[C@@H]1[C@H](C#N)N(C(=O)c2cccnc2)[C@H]1CO	-1.02
CCCC#Cc1ccc([C@H]2[C@@H](CO)N3CCCCN(Cc4ccncc4)C[C@H]23)cc1	-1.62
OC[C@@H]1[C@H](c2ccc(-c3ccc(F)cc3)cc2)[C@@H]2CN(Cc3cccnc3)CCCCN12	1.44
O=C(CN1CCOCC1)N1CC(=O)N2[C@@H](CO)[C@H](c3ccc(-c4cccc(F)c4)cc3)[C@@H]2C1	-0.229
O=C(NC1CCCCC1)N1CC(=O)N2[C@@H](CO)[C@@H](c3ccc(C4=CCCC4)cc3)[C@@H]2C1	2.3
CO[C@@H]1CN(C)C(=O)c2ccc(NC(=O)c3cc(C)on3)cc2OC[C@H](C)NC[C@@H]1C	-1.27
CC(C)C#Cc1ccc([C@@H]2[C@@H](CO)N3C(=O)CN(C(=O)c4ccccn4)C[C@@H]23)cc1	0.714
COCC(=O)N1CC(=O)N2[C@@H](CO)[C@@H](c3ccc(C#Cc4cccc(OC)c4)cc3)[C@@H]2C1	-7.04*
CC(=O)N(C)C[C@H]1[C@H](c2ccc(-c3cccc(C#N)c3)cc2)[C@@H](CO)N1C(C)=O	3.38
CN1C(=O)c2cc(NC(=O)Cc3cccs3)ccc2OC[C@@H]2O[C@@H](CC(=O)NCC3CCCCC3)CC[C@H]21	-0.117
COc1ccccc1-c1ccc([C@@H]2[C@@H](C#N)N(C(=O)c3cccc(F)c3)[C@@H]2CO)cc1	-13.3*
C[C@@H]1CCCCO[C@@H](CN(C)Cc2ccc(C(F)(F)F)cc2)[C@@H](C)CN([C@@H](C)CO)C(=O)c2cc(NC(=O)Nc3cccc4ccccc34)ccc2O1	0.414
CCC(=O)N1CC(=O)N2[C@H](CO)[C@@H](c3ccc(C#CCc4ccccc4)cc3)[C@H]2C1	0.71
COCC(=O)N1CC(=O)N2[C@H](C1)[C@@H](c1ccc(Br)cc1)[C@@H]2CO	0.991
CS(=O)(=O)N1[C@H](CO)[C@H](c2ccc(-c3ccccc3F)cc2)[C@@H]1C#N	-1.3
COc1ccccc1-c1ccc([C@@H]2[C@@H](C#N)N(C(=O)C3CCOCC3)[C@H]2CO)cc1	-9.78*
N#C[C@H]1[C@@H](c2ccccc2)[C@@H](CO)N1S(=O)(=O)c1ccc(-c2ccccc2)cc1	1.6
SMILES	IDE exosite FP
Cc1cccc(S(=O)(=O)N2C[C@H]3[C@@H](c4ccccc42)[C@H](CO)N3CC2CCCC2)c1	2.65
CC(C)CC#Cc1ccc([C@@H]2[C@@H](CO)N3CCCCN(S(=O)(=O)Cc4ccccc4)C[C@@H]23)cc1	4.21
O=C(C1CCCCC1)N1CC(=O)N2[C@H](CO)[C@@H](c3ccc(-c4cccnc4)cc3)[C@@H]2C1	-5.08*
C/C=C/c1ccc([C@@H]2[C@H](CN(C)S(C)(=O)=O)N[C@@H]2CO)cc1	3.78
O=C(NC1CCCC1)N1CCCCN2[C@H](CO)[C@H](c3ccc(/C=C/c4ccccc4)cc3)[C@@H]2C1	-9.7*
O=C1CN(Cc2ccc(F)cc2)C[C@H]2[C@@H](c3ccc(-c4cccnc4)cc3)[C@H](CO)N12	0.496
COCC(=O)N1CC(=O)N2[C@H](C1)[C@H](c1ccc(C#CCc3ccccc3)cc1)[C@@H]2CO	1.21

Source: PubChem BioAssay (Broad Institute)
